# Several values for one entry are separate records, joined by “and”; a condition that tells them apart may be missing. Identical values can stand only once. Inconclusive results are not listed. Values without a mark were called inactive. Activity calls are given as the source filed them. Calls follow the shape of the dose curve; as a rule, active = well fitted curve in the direction sought with a large enough effect; inconclusive = small, poorly fitted or top-dose-only effect, or another doubt; inactive = no such curve, though single readings can be large; an effect the other way counts as inactive or inconclusive.
# Tests used:
# [1] = molecular target: Cellular tumor antigen p53 (Homo sapiens) (UniProt P04637); assay: Primary qHTS for small molecule compounds that upregulate eGFP-tagged delta133p53alpha (in N-terminal) cells. (AID 2060322); details: NCI-H358 eGFP-delta133p53alpha fluorescence, 24 h; activation: active compounds read high; also: nearly all actives have a fitted effect of over 75% in size;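 as to activation: series mostly up to about 56 µM; 0% = DMSO vehicle and 100% = reference activator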
# Chain of Cellular tumor antigen p53 (Homo sapiens) (P04637 whole entry, looked up): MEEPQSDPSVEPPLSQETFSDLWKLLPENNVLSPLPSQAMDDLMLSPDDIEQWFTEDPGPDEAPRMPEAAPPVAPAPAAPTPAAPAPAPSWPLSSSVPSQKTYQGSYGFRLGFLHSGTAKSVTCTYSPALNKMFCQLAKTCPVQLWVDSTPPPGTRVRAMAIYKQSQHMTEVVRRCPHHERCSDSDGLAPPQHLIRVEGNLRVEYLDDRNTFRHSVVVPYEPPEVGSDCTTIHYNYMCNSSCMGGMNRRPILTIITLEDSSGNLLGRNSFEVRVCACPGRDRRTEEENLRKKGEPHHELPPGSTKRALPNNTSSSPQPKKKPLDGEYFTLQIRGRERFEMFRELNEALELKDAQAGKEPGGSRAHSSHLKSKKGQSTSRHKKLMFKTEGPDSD
# Outline: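 NCI-H358 cells pre-induced 24 h with 10 ng/ml doxycycline to express N-terminal eGFP-delta133p53alpha, then dosed 24 h at 37C without doxycycline; fixed, Hoechst-stained, GFP intensity by laser scanning cytometry, normalized to DMSO (0%) and 57.5 uM 5-azacytidine (100%).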
# [2] = BET inhibitor-based combinations targeting novel dependencies in MECOM-rearranged (r) AML: SET-2 cell line (AID 2202231); details: SET-2 AML cells viability, CellTiter-Glo luminescence, 48 h; viability: active compounds read low, concentration not given here; also: nearly all actives have a fitted effect of over 35% in size;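 as to viability: plate controls were DMSO treated cells for no effect and wells without cells for full effect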
# Outline: (§1)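 Readout: CellTiter-Glo luminescence. Exposure: 48 h, 11 concentrations, 500 cells/well. Metric: AUC and within-line Z-AUC after DMSO/empty-well normalization.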
# [3] = BET inhibitor-based combinations targeting novel dependencies in MECOM-rearranged (r) AML: MV-4-11 cell line (AID 2202233); also: nearly all actives have a fitted effect of over 45% in size
# Outline: (§2)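 Seeding density was 500 cells/well, and drug exposure lasted 48 hr under standard culture conditions. Read-out used CellTiter-Glo reagent with a 15 min room-temperature incubation before luminescence measurement; AUC and Z-AUC summarize the normalized responses.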
# [4] = BET inhibitor-based combinations targeting novel dependencies in MECOM-rearranged (r) AML: UCSD-AML1 cell line (AID 2202235); also: nearly all actives have a fitted effect of over 40% in size
# Outline: as §2
# [5] = BET inhibitor-based combinations targeting novel dependencies in MECOM-rearranged (r) AML: AML-191 cell line (AID 2202236; also: nearly all actives have a fitted effect of over 35% in size)
# Outline: as §1
# [6] = BET inhibitor-based combinations targeting novel dependencies in MECOM-rearranged (r) AML: AML-194 cell line (AID 2202237; also: nearly all actives have a fitted effect of over 40% in size)
# Outline: as §1
# [7] = BET inhibitor-based combinations targeting novel dependencies in MECOM-rearranged (r) AML: HNT-34 cell line (AID 2202234); also: nearly all actives have a fitted effect of over 35% in size
# Outline: as §2
# Potency is read from the fitted curve at half-maximal effect.
SMILES,activation [1],viability [2] [%],Potency [3],Potency [4],Potency [5],Potency [6],Potency [7],Potency [2],Potency [1]
Oc1ccc(OCc2ccccc2)cc1,-16.4% and -11.2%,81.8,9.34 µM (active),,,,,,
O=C(O)c1ccc(-c2c[nH]c3ncc(-c4ccccc4)cc23)cc1C1CCCC1,-17.5%,89.8,2.95 µM (active),inactive,,,,,
COc1ccc2cccc(CCNC(C)=O)c2c1,3.03%,116,inactive,inactive,inactive,inactive,,,
C[C@H](CCC(=O)O)[C@H]1CCC2C3C[C@H](O)[C@@H]4C[C@H](O)CC[C@]4(C)C3CC[C@@]21C (stereo partly drawn),10.8%,119,inactive,,inactive,inactive,inactive,,
CN1CCN(c2ncc(-c3cc(Cl)cc(Cl)c3Cl)c(N)n2)CC1,4.6%,,8.33 µM (active),inactive,16.6 µM (active),,,23.5 µM (active),
Nc1nc2c(c(=O)[nH]1)N(C=O)[C@H](CNc1ccc(C(=O)N[C@@H](CCC(=O)O)C(=O)O)cc1)CN2,10.2%,115,inactive,inactive,inactive,inactive,,,
O=C(O)c1nc(=O)[nH]c(=O)[nH]1,3.67%,105,inactive,inactive,inactive,inactive,inactive,,
C=Cc1c(C)c2cc3nc(cc4[nH]c(cc5nc(cc1[nH]2)C(C)=C5CCC(=O)O)c(CCC(=O)OC)c4C)[C@@]1(C)C3=CC=C(C(=O)OC)[C@H]1C(=O)OC,9.63%,97.6,26.3 µM (active),inactive,inactive,inactive,18.6 µM (active),,
C[Se]CCC(N)C(=O)O (stereo not drawn),-7.89%,105,inactive,inactive,inactive,inactive,inactive,,
COC(c1ccccc1)(c1ccccc1)[C@H](Oc1nc(C)cc(C)n1)C(=O)O,-19.8% and -2.24%,106,inactive,,,inactive,inactive,,
CCn1c(-c2nonc2N)nc2c(C#CC(C)(C)O)ncc(OC[C@H]3CCCNC3)c21,-17.2%,101,18.6 µM (active),,,20.9 µM (active),16.6 µM (active),,
O=c1cc(-c2ccccc2)oc2cc(O)cc(O)c12,3.3%,85.1,16.6 µM (active),,,,23.5 µM (active),,
Fc1ccc(Cl)cc1-c1nc(Nc2ccncc2)c2nccnc2n1,0.772%,110,inactive,inactive,inactive,inactive,inactive,,
O=[N+]([O-])c1cn2c(n1)OC[C@@H](OCc1ccc(OC(F)(F)F)cc1)C2,9.64%,111,inactive,,inactive,inactive,inactive,,
Cc1cc(O)c2c(c1)C(=O)c1cccc(O)c1C2=O,32.6%,116,inactive,inactive,inactive,inactive,,,
Cc1cc2c(cc1CC(=O)c1sccc1S(=O)(=O)Nc1onc(C)c1Cl)OCO2,-10% and -11%,68.3,inactive,inactive,inactive,,inactive,,
O=C1NCCc2[nH]c(-c3ccncc3)cc21,,,1.86 µM (active),2.63 µM (active),1.66 µM (active),2.63 µM (active),3.32 µM (active),3.72 µM (active),7.69 µM (active)
CC[C@H](C=C[C@@H](C)[C@H]1CC[C@H]2[C@@H]3CC=C4C[C@@H](O)CC[C@]4(C)[C@@H]3CC[C@]12C)C(C)C,-9.05%,107,inactive,inactive,inactive,inactive,inactive,,
Cc1cc(Nc2cc(NC(=O)c3c(Cl)cccc3Cl)ccn2)nc(N)n1,,,0.332 µM (active),0.296 µM (active),0.263 µM (active),,0.296 µM (active),3.32 µM (active),34.3 µM (active)
O=c1c(O)c(-c2ccc(O)cc2)oc2cc(O)cc(O)c12,36.9%,105,9.34 µM (active),inactive,14.8 µM (active),inactive,,,
CC(=O)SCC(Cc1ccccc1)C(=O)NCC(=O)OCc1ccccc1 (stereo not drawn),16.6%,105,inactive,inactive,inactive,inactive,inactive,,

# From PubChem BioAssay (NCATS)
